Bioassay records: PubChem BioAssay, NMMLSC
Shown are actives, neighbours in structure and some others; about 3.5% of the full set was active somewhere.
Anthrax LF inh2: inhibitors of Bacillus anthracis lethal factor protease; P15917; 0.12% of 360,000 active; multiplex microsphere protease cleavage assay, LF; inhibition, % at 10 µM; further: plate controls were buffer without enzyme for full effect and enzyme alone for no effect
Target sequence (P15917 whole entry, looked up): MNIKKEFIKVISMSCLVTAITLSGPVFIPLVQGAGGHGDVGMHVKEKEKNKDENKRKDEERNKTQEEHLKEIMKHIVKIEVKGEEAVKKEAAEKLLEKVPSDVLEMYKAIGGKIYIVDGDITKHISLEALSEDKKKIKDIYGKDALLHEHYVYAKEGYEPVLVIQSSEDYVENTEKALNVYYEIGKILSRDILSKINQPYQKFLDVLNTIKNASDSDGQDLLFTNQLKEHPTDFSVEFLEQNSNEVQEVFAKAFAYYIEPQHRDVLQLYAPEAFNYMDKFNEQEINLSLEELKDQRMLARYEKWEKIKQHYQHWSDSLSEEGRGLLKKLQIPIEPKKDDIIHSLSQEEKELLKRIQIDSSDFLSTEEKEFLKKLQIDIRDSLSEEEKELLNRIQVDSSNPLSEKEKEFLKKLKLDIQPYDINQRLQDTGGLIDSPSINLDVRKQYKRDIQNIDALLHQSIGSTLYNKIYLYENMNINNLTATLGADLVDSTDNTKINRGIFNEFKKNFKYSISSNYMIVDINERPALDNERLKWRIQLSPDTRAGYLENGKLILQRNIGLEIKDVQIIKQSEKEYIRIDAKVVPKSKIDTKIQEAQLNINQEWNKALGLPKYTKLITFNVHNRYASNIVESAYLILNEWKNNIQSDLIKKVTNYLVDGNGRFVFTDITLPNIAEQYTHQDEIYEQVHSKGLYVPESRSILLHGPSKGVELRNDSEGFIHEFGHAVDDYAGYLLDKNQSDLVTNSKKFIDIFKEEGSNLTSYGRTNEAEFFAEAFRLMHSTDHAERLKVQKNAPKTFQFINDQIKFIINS
BoNT A protease: blocks Botulinum neurotoxin A light chain protease; multiplex microsphere protease substrate cleavage, flow cytometry; inhibition, % at 10 µM; 0.17% of 360,000 active; further: plate controls were buffer without enzyme for full effect and enzyme alone for no effect
Autofluor counter: counter-screen for toxin protease inhibitors: compound fluorescence; compound autofluorescence counterscreen, microsphere flow cytometry; active compounds read high; fluorescence intensity (test concentration not listed); 3.1% of 360,000 active; AID 624483; in the data active means fluorescence intensity above about 16000; inconclusive means no clear call, values can overlap the other calls
BoNT F protease: blocks Botulinum neurotoxin F light chain protease. Multiplex microsphere protease cleavage assay, flow cytometry. inhibition, % at 10 µM. 0.22% of 360,000 active. AID 588497; in the data active means inhibition above about 35%, passing the limit was not always enough; inconclusive means no clear call, values can overlap the other calls; further: plate controls were buffer without enzyme for full effect and enzyme alone for no effect
Active calls of the source: *; ? = inconclusive. Unless noted, no stated cut-off is given here; in the data, active means inhibition above about 30%; inconclusive means no clear call, values can overlap the other calls; inactive means below that.

SMILES	Anthrax LF inh2	BoNT A protease	Autofluor counter	BoNT F protease
Cc1ccsc1/C=c1\sc2ncnn2c1=O	-1	-2	20527*	-2
Clc1ccc(-c2cnc3n2CCC3)cc1	-3	?	21764*	1
CCN(CC)C1=NC(=[N+](CC)CC)c2ccccc21	-9	14	17474*	17
O=C(O)c1ccccc1OCCOCCOc1ccccc1C(=O)O	-1	-1	23112*	-2
Cc1ccc2c(NCc3ccco3)nc(NC(C)C)nc2c1	-6	-1	6543	-9
CCN(CC)C(=O)CSc1nc2ccccc2c(=O)n1CC	0	0	2757	2
Cc1ccccc1-n1cnc2cc(NCc3cccs3)ccc21	-3	?	23047*	-8
O=C(NCCN1CCOCC1)c1ccc(-c2ccccc2)cc1	-1	7	20391*	7
COc1ccccc1CNC(=O)c1ccc(S(=O)(=O)N2CCCC2)cc1	-1	-1	24898*	-2
CC(=O)NC(Cc1ccccc1)C(=O)NC1CCN(C(=O)c2cnccn2)CC1 (stereo unspecified)	-1	?	16732*	-1
O=C(NCc1cccnc1)Nc1cccc(NC(=O)NCc2cccnc2)c1	-3	-8	27382*	-13
COc1ccc(C2N(C(=O)CN3CCOCC3)CCN2S(=O)(=O)c2ccccc2)cc1 (stereo unspecified)	-4	?	22919*	-4
O=C(Nc1ccc2c(c1)OCO2)c1cc(C2CCCCN2S(=O)(=O)c2ccccc2)on1 (stereo unspecified)	-2	-1	2990	-4
COC(=O)c1ccc(CNC(=O)CC[C@H]2O[C@@H](n3cc(C)c(=O)[nH]c3=O)C[C@@H]2O)cc1	2	0	4416	0
CSc1nnc(SCC(=O)NC(=O)c2ccccc2)s1	-2	-3	6714	-15
CN(Cc1ccccc1)C(=O)CCS(=O)(=O)c1ccc2c(c1)oc(=O)n2C	-2	0	5147	1
CC1=C(C(=O)Nc2cccnc2)C(c2ccncc2)n2nnnc2N1 (stereo unspecified)	2	?	19936*	-2
Cc1ccc(C)c(Cn2c(=O)n(CCCC(=O)NCc3ccco3)c(=O)c3sccc32)c1	-4	-1	3168	-28
CCCn1nc2ccccc2c1P(=N)(N1CCOCC1)N1CCOCC1	2	?	20501*	1
COc1cc2c3c(c1)-c1c(sn(-c4cc(OC)ccc4OC)c1=S)C(C)(C)N3C(=O)C2=O	-6	2	21539*	1
N/C(Cc1ccc(Cl)cc1)=N\OC(=O)c1ccccc1	-1	1	4345	42*
O=c1cc(-c2ccccc2)[nH]c2[nH]n(-c3ccccc3)c(=O)c12	0	-2	17478*	-3
O=C(Nc1ccccn1)N1CCOCC1	0	-3	20658*	-5
O=C(CNC(=O)c1ccco1)OCC(=O)c1ccc2c(c1)CCCC2	1	-2	17018*	-6
O=C(CCN1C(=O)COc2ccccc21)NCCN1CCOCC1	-4	-1	9031	-1
SMILES	Anthrax LF inh2	BoNT A protease	Autofluor counter	BoNT F protease
Cc1nc2c([nH]c3ccc(Br)cc32)s1	-1	0	20775*	0
CCOC(=O)N1CCN(C(=O)C[C@@H]2C[C@@]3(C(=O)OCC)CCCC=C3N(Cc3ccco3)C2=O)CC1	0	0	4385	1
CCOCC(=O)Nc1nc2ccc(OCC)cc2s1	0	1	3790	12
C[C@@H]1O[C@H](C2CCCCC2)Cc2[nH][nH]c(=O)c21	-4	0	6130	-4
CC1CCCC(C)N1C(=O)COC(=O)CSc1ccc(C(N)=O)cc1[N+](=O)[O-] (stereo unspecified)	-18	-64	21171*	-110
CCCCCc1c(CC)ncn1CCc1ccccc1OC	-8	0	4834	-12
O=C(Nc1ccc(N2CCN(C(=O)c3ccccc3)CC2)cc1)c1cccs1	-2	2	3689	5
CCOC(=O)c1cccc(NC(=O)c2ccco2)c1	1	?	23498*	-4
CC(=O)c1cccc(NC(=O)CSc2nnc(-c3ccc(S(=O)(=O)N4CCCC4)cc3)o2)c1	1	1	21749*	4
COC(=O)n1c(=O)oc2ccc(S(=O)(=O)N3CCCCC3)cc21	-7	0	4974	2
Cc1cc(C(=O)NCc2ccccc2)c(=O)[nH]c1C	-8	-4	23927*	-6
CCc1ccc(NC(=O)C(CC)Sc2nc3cc4c(cc3c(=O)n2Cc2ccco2)OCO4)cc1 (stereo unspecified)	-2	?	20624*	-3
C(=NNc1nnn(Cc2ccccc2)n1)c1ccccc1	-5	-1	4031	-4
